High-throughput results as filed in PubChem.
Tb PFK inh = T. brucei PFK enzyme inhibition | O15648 | T. brucei PFK, ADP-Glo luminescence | AID 485367 | 330,000 tested, 0.17% active | Potency, µM (highest dose often 57.5 µM), without a hit: at the highest dose activity, negative = inhibition, actives largely listed as inhibitors;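 note: 0% = uninhibited 1x PFK enzyme wells and -100% = no-enzyme wells; nearly all actives have a fitted effect of over 60% in size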
Target sequence (O15648 whole entry, looked up): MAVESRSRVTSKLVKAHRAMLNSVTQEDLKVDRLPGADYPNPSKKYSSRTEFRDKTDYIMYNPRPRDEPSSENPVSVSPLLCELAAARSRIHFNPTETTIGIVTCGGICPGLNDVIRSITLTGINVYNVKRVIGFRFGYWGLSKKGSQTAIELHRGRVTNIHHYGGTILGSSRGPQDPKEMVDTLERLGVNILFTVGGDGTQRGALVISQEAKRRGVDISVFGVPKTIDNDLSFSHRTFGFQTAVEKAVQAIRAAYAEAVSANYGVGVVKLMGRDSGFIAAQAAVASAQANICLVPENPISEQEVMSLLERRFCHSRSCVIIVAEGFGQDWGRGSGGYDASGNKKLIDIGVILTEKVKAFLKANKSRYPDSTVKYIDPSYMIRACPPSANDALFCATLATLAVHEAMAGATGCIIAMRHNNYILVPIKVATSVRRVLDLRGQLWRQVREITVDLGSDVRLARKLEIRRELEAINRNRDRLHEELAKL
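Luminescent ADP detection (ADP-Glo, two-step: ATP depletion then ADP-to-ATP conversion for luciferase) reported PFK activity after 45 min room-temperature reaction of 1.25 nM enzyme with 0.5 mM F6P and 0.1 mM ATP at pH 8.0.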
PLK1 PBD inh = PLK1 (human) polo-box domain binding inhibition. P53350. Plk1 PBD binding of FITC phosphopeptide, fluorescence polarization. Potency, µM, inactives show max response, negative = inhibition, hits mostly inhibitors. AID 720504. 360,000 tested, 2.8% active; note: series mostly up to about 57 µM; % is set by controls: 0 for no effect and ±100 for the full control effect; nearly all actives have a fitted effect of over 65% in size
ASM inhibitor = inhibitors of human secretory acid sphingomyelinase; P17405; 340,000 tested, 0.006% active; Potency, µM (titrated, usually from 57.5 µM), inactives show at the highest dose activity change, negative = inhibition, hits mostly inhibitors; placental ASM, HMU-PC fluorogenic substrate, 60 min
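Fluorogenic HMU-PC substrate (9 uM final) is turned over by placental ASM in 60 min at 37 C after a 10 min compound preincubation. Reaction ended by alkaline stop (pH 10), with fluorescence read at 386/447 nm.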
TDP1 block = inhibitors of human tyrosyl-DNA phosphodiesterase TDP1. AID 485290. recombinant TDP1, AlphaScreen DNA substrate cleavage. Q9NUW8. Potency, µM (titrated, usually from 130 µM), for inactives: top-dose activity change, negative = inhibition, most hits filed as inhibitors. 350,000 tested, 0.28% active; note: % is set by controls: 0 for no effect and ±100 for the full control effect; nearly all actives have a fitted effect of over 40% in size
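Recombinant human Tdp1 (E. coli-expressed, 1 nM final) preincubated with compounds 15 min at room temperature, then 5'-biotin/3'-phosphotyrosine-FITC DNA substrate (15 nM final) added for 5 min. AlphaScreen beads (10 ug/ml final) added 10 min; cleavage lowers signal.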
Pin1 inh = inhibitors of human Pin1 | Q13526 | Pin1 FP peptide displacement, HiFluor488, 10 min | Potency, µM (doses to about 115 µM), inactives show top-dose activity, negative = inhibition, usual class: inhibitors | 390,000 tested, 0.009% active | AID 504891; active = well fitted inhibition curve with a large enough effect in the polarisation, with a control signal flat, not every such curve was filed as active; inconclusive = small, poorly fitted or top-dose-only effect, or effect the other way, or a change in a side signal; inactive = no such curve, though single readings can be large or run the other way; the % refers to the polarisation; note: % is set by controls: 0 for no effect and ±100 for the full control effect
Target sequence (Q13526 whole entry, looked up): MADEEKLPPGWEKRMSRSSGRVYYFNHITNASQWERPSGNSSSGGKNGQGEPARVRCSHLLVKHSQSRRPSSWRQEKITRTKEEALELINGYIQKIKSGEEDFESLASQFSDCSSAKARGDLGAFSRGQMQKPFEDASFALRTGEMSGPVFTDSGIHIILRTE
VDR inh = blocks the human vitamin D receptor. 400,000 tested, 0.93% active. Potency, µM, inactives show max response, negative = inhibition, hits mostly inhibitors. VDR-SRC2-3 peptide fluorescence polarization, 2 h. P11473. AID 504847; note: % is set by controls: 0 for no effect and ±100 for the full control effect
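VDR–SRC2-3 interaction, FP format. Cmpds 23 nl via pintool, brief spin, 2 h ambient incubation.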
Active calls of the source: *; i = inactive; ? = inconclusive; nt = not tested or not shown; ! = a repeat was not active; [ ] = another dose, or the depositor's remark. Most compounds without a hit are left out; they make up all but 3.1% or so of the library. Unless noted, calls come from the whole dose curve; as a rule, active = well fitted curve in the direction sought with a large enough effect; inconclusive = small, poorly fitted or top-dose-only effect, or another doubt; inactive = no such curve, though single readings can be large; an effect the other way counts as inactive or inconclusive. Potency is the fitted concentration of half-maximal effect.

SMILES | Tb PFK inh | PLK1 PBD inh | ASM inhibitor | TDP1 block | Pin1 inh | VDR inh
O=c1c2cccnc2n(-c2ccccc2)n1Cc1c(Cl)cccc1Cl | -3% | -27% | -1% | 6% | -2% | 2%
Cn1ncc(Cl)c1C(=O)Nc1cccc(Cl)c1 | -6% | 24µM* | -7% | 0% | -4% | ?
O=S(=O)(c1ccc(F)cc1)N1CCN(c2nc(-c3ccccc3)nc3ccccc23)CC1 | nt | nt | nt | 1% | 3% | 4%
Nc1nonc1-n1nnc(C(=O)N/N=C/c2cccc(Cl)c2)c1CN1CCCC1 | nt | 30µM* | -1% | nt | 2% | -20%
CC(Oc1ccccc1F)c1ccnc2nc(/N=C/N(C)C)nn12 (stereo not drawn) | -4% | ? | 14% | 2% | -1% | -2%
C[C@@H]1CC2C3CCC4=CC(=O)C=CC4(C)[C@@]3(F)[C@@H](O)CC2(C)[C@@]1(O)C(=O)CO (stereo partly drawn) | nt | nt | nt | 7% | nt | -1%
COc1ccc(S(=O)(=O)N2CCC(C(=O)N[C@@H](C)C(=O)NC3CCCC3)CC2)cc1 | -1% | 19µM* | 1% | 1% | -9% | ?
COc1ccc(/C=C2\SC(=O)N(CCCC(=O)Nc3ccc(C(=O)O)cc3)C2=O)cc1 | nt | -15% | nt | nt | nt | nt
O=C(c1ccc(S(=O)(=O)Cc2cc(F)ccc2F)c([N+](=O)[O-])c1)N1CCOCC1 | nt | 27µM* | nt | nt | nt | nt
O=c1c2ccccc2nc2sc(NCc3ccc(Cc4ccccc4)cc3)nn12 | nt | nt | nt | nt | 8% | nt
O=C(O)Cc1cccc(OCCCN(Cc2cccc(C(F)(F)F)c2Cl)CC(c2ccccc2)c2ccccc2)c1 | nt | nt | nt | -7% | nt | 40µM*
O=C(N/N=C/c1c(O)ccc2ccccc12)Nc1ccccc1 | nt | 0% | 347% | nt | ? | -15%
Cc1ccc(-c2nn(Cc3ccccc3)cc2/C=C/C(=O)O)cc1 | -2% | -9% | 0% | 9% | 0% | -4%
Cc1ccccc1-c1cc(C(=O)N2CCCC2)c2ccccc2n1 | 2% | -25% | nt | 3% | -1% | ?
COc1ccc2cc3cc(C(=O)NCc4ccco4)oc3nc2c1 | ? | -13% | 212% | 50µM* | ? | 9%
COc1ccc(OC)c2sc(Cl)nc12 | -5% | 19µM* | 2% | -1% | -2% | 12%
Cc1cccc2cc(CN(Cc3cccnc3)C(=S)NCCCN(C)C)c(=O)[nH]c12 | 2% | 9.5µM* | 5% | 3% | 2% | ?
CSCc1nnc(NC(=O)c2ccc(S(=O)(=O)N(C)C)cc2)o1 | 1% | 13µM* | 1% | 6% | 1% | -13%
CC(C)(C)c1ccc2c(c1)OC(C(=O)N/N=C\c1ccc(-c3cccc(C(=O)O)c3)o1)CO2 (stereo not drawn) | -10% | 19µM* | -2% | nt | ? | ?
O=C1OC2(c3ccccc31)c1cc(I)c(O)c(I)c1Oc1c2cc(I)c(O)c1I | ? | nt | nt | 29% | nt | 4.5µM*
O=C(O)c1ccccc1/C=N/n1c(C2CCCCC2)n[nH]c1=S | -4% | -18% | 5% | nt | -3% | ?
CCOC(=O)/C(=C\c1cn(C)c2ccccc12)[N+](=O)[O-] | -7% | 1.7µM* | -3% | 0% | 5% | 50µM*
O=C(CN(Cc1cccs1)C(=O)c1csnn1)NC1CCCC1 | -1% | 27µM* | 2% | 1%[56.1 µM] | ? | -21%
CCCCC[C@H](O)/C=C/C=C\C=C\C=C\[C@@H](O)[C@@H](O)CCCC(=O)O | nt | nt | nt | 6% | nt | 0%
CC(=O)N[C@@H](CSC/C=C(\C)CC/C=C(\C)CCC=C(C)C)C(=O)O | nt | nt | nt | 6% | nt | 50µM*!
SMILES | Tb PFK inh | PLK1 PBD inh | ASM inhibitor | TDP1 block | Pin1 inh | VDR inh
COc1ccccc1CNC(=O)c1ccc(Cn2c(SCc3ccccc3)nc3cccnc32)cc1 | nt | nt | nt | 1% | 32% | 9%
COc1ccccc1N(CC(=O)NCc1ccco1)S(=O)(=O)c1ccc(C)cc1 | ? | 27µM* | 0% | nt | nt | -13%
CCc1cc2c(-c3ccccc3)cc(=O)oc2cc1OCC(C)=O | 1% | -16% | -1% | nt | 2% | -20%
CCOC(=O)CCC(=O)Nc1cc(S(=O)(=O)N2CCOCC2)ccc1N1CCCCC1 | -5% | -1% | -3% | 0% | -5% | 15%
O=C(Nc1ccc(Cl)cc1)OCCn1nnnc1C(c1ccccc1Cl)N1CCOCC1 (stereo not drawn) | 1% | 21µM* | -10% | 5% | -9% | ?
Cc1ccc(Nc2nc(C#N)nc(NC3CCCC3)n2)cc1 | nt | nt | nt | -3% | ? | nt
CCOCC(=O)Nc1cc(S(=O)(=O)N2CCOCC2)ccc1N1CCCCC1 | -22% | 4.7µM* | -4% | 0% | 7% | ?
Cc1sc(NC(=O)/C=C/C(=O)O)c(C(N)=O)c1-c1ccc(C(C)(C)C)cc1 | 0% | 27µM* | 18% | 6% | -1% | 79µM*
O=c1oc2c(O)c(O)cc3c(=O)oc4c(O)c(O)cc1c4c23 | ? | 8.4µM* | -27% | 0.1µM* | ? | 40µM*!
CCn1cc(CN2CCC(n3nccc3NC(=O)c3ccc4c(c3)OCO4)CC2)c(C)n1 | -1% | -11% | 2% | 1.8µM* | 1% | 9%
COc1ccc(CCNC(=O)c2nc(SCc3ccccc3F)ncc2Cl)cc1OC | nt | nt | nt | 7% | 20% | -7%
COc1cc(C=O)ccc1OCc1cn(CC(=O)c2ccc(O)cc2)nn1 | nt | -25% | -5% | nt | -1% | -10%
O=[N+]([O-])c1cc(C(F)(F)F)ccc1NCC1CCCO1 (stereo not drawn) | 1% | 6µM* | -2% | 5% | 0% | 79µM*
COc1ccccc1C(=O)n1nc(-c2ccco2)nc1SC | -6% | 11µM* | 0% | 3% | 0% | -9%
COc1[nH]c(/N=C/c2ccco2)c(C#N)c1C#N | nt | nt | nt | 3% | ? | ?
Cc1ccccc1-c1noc(-c2ccc(N3CCN(C)CC3)c([N+](=O)[O-])c2)n1 | nt | nt | nt | 6% | 22% | 6%
CCN(c1ccccc1)S(=O)(=O)c1ccc2[nH]cc(C(=O)N3CCOCC3)c(=O)c2c1 | -26% | -11% | 20% | 50µM* | -1% | 17%
CCc1nc(N2CCN(C(=O)c3ccccc3)CC2)c(C#N)c2c1COC(C)(C)C2 | -3% | 24µM* | 3% | 5% | -12% | 2%
O=C(Nc1ccccc1)Nc1nc(Nc2cc(F)cc(F)c2)nc(NC2CCCC2)n1 | nt | nt | nt | 1% | -12% | nt
CC(=O)Nc1sc(N/N=C\c2ccco2)nc1-c1cccs1 | -14% | ? | -3% | 9% | 17% | ?
Nc1cccc2c(O)cccc12 | nt | -13% | -2% | nt | -3% | -4%
O=C(CCN1CCCCC1)c1ccc2c(c1)OCO2 | -24% | ? | 0% | 3% | 0% | 45µM*
N=C1C(c2ccccc2)=C(O)CN1CCCO | 3% | 24µM* | 3% | 9% | 4% | -7%
CN(C)c1ccc(NC(=O)Cn2cc(S(=O)(=O)Cc3ccccc3Cl)c3ccccc32)cc1 | nt | nt | nt | 4% | 17% | -5%
Cc1cccc(C(=O)NC(=S)Nc2ccc(S(=O)(=O)N3CCN(C)CC3)cc2)c1 | 0% | 21µM* | -1% | 8% | 0% | -5%
COc1ccccc1NS(=O)(=O)c1cc(NC(=O)c2cccnc2)ccc1N1CCCCC1 | -8% | -12% | -11% | 2% | 16% | -12%
O=C(CN1C(=O)COc2ccc(S(=O)(=O)Nc3ccccc3)cc21)NCc1ccccc1Cl | nt | nt | nt | 6% | 3% | 6%
O=C(/C=C/c1ccccc1)NCCSCc1ccccc1 | -5% | 30µM* | 1% | 3% | 3% | ?
